PubChem BioAssay (NCATS)
Inconclusive results are not listed. Values without a mark were called inactive. Calls of active or inactive are those of the source. The call rests on the fitted dose curve; in most records, active means well fitted cell-killing curve with a large enough effect; inconclusive means small, poorly fitted or top-dose-only effect; inactive means flat fitted curve, though single readings scatter.

assay: qHTS of pediatric cancer cell lines to identify multiple opportunities for drug repurposing: Primary screen for BT-12 cells (AID 1347101); conditions: BT-12 viability, CellTiter-Glo luminescence, 48 h; series mostly up to 57.3 µM; activity change, negative = cytotoxic: at the top concentration; further: nearly all actives have a fitted effect of over 25% in size;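 on activity change, negative = cytotoxic: plate controls were DMSO for no effect and bortezomib positive control for full effect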
In short: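 Cells (500-1,000/well) rested 5 h, then received compounds for 48 h; metabolically active cells were measured by CellTiter-Glo luminescence. Final concentrations spanned up to 46 µM (MIPE, 11-point) or 0.59 nM-46 µM (NPC, 8-point) in primary screens, 11-point in follow-ups.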
Potency means the concentration at half of the fitted maximal effect.

**Q.** For C=Cc1c(C)c2cc3nc(cc4[nH]c(cc5nc(cc1[nH]2)C(C)=C5CCC(=O)O)c(CCC(=O)OC)c4C)[C@@]1(C)C3=CC=C(C(=O)OC)[C@H]1C(=O)OC, which Potency is on record?
**A.** Its Potency is 0.344 µM (active).

**Q.** With CCc1ccc(C(=O)Nc2cc(CN3CCN(C)CC3)cc(C(F)(F)F)c2)cc1C#Cc1cnc2ccnn2c1 as the compound, how does the Potency read?
**A.** Its Potency is 27.3 µM (active).

**Q.** For CC(=O)N[C@@H]1[C@H](O[C@@H]2c3ccc(c(Cl)c3)Oc3cc4cc(c3O[C@H]3O[C@H](CO)[C@@H](O)[C@H](O)[C@H]3NC(=O)CCCCCCCC(C)C)Oc3ccc(cc3Cl)C[C@H]3NC(=O)[C@H](N)c5ccc(O)c(c5)Oc5cc(O)cc(c5)[C@H](NC3=O)C(=O)N[C@H]4C(=O)N[C@H]3C(=O)N[C@@H]2C(=O)N[C@@H](C(=O)O)c2cc(O)cc(O[C@H]4O[C@H](CO)[C@@H](O)[C@H](O)[C@H]4O)c2-c2cc3ccc2O)O[C@H](CO)[C@@H](O)[C@@H]1O, which “activity change, negative = cytotoxic” value is on record?
**A.** Its value is 7.03%.

**Q.** Which Potency does the source give for Cc1[nH]c(C=C2C(=O)Nc3ccccc32)c(C)c1CCC(=O)O here?
**A.** Its Potency is 7.69 µM (active).

**Q.** Which “activity change, negative = cytotoxic” value does the source give for N[C@H]1CN(c2c(F)cc3c(=O)c(C(=O)O)cn(C4C[C@@H]4F)c3c2Cl)CC12CC2 (stereo partly drawn) here?
**A.** The value was 8.9%.

**Q.** Which Potency does the source give for Nc1nc(N)c2nc(-c3cccc(O)c3)c(-c3cccc(O)c3)nc2n1 here?
**A.** Its Potency is 21.7 µM (active).

**Q.** For CN(N=O)C(=O)N[C@H]1C(O)OC(CO)[C@@H](O)[C@H]1O (stereo partly drawn), which “activity change, negative = cytotoxic” value is on record?
**A.** Its value is 15.5%.

**Q.** With COc1cc(N2CCC(C(N)=O)CC2)ccc1Nc1nc(N)c(Cl)c(Nc2ccccc2S(=O)(=O)C(C)C)n1 as the compound, how does the “activity change, negative = cytotoxic” value read?
**A.** Its value is 5.23%.

**Q.** With C[C@H](CCC(=O)O)[C@H]1CCC2C3C[C@H](O)[C@@H]4C[C@H](O)CC[C@]4(C)C3CC[C@@]21C (stereo partly drawn) as the compound, how does the “activity change, negative = cytotoxic” value read?
**A.** The value was -7.6%.

**Q.** Which Potency does the source give for CC(C)[C@H](CO)Nc1nc(Nc2cccc(Cl)c2)c2ncn(C(C)C)c2n1 here?
**A.** The Potency was 21.7 µM (active).

**Q.** Which Potency does the source give for CC(C)NC[C@@H](C(=O)N1CCN(c2ncnc3c2[C@H](C)C[C@H]3O)CC1)c1ccc(Cl)cc1 here?
**A.** The Potency was 24.3 µM (active).

**Q.** Which Potency does the source give for COc1ccc(C(C)=O)c(O)c1 here?
**A.** Its Potency is 6.85 µM (active).

**Q.** With O=C1NC(O)CCN1[C@@H]1O[C@H](CO)[C@H](O)[C@H]1O (stereo partly drawn) as the compound, how does the “activity change, negative = cytotoxic” value read?
**A.** Its value is 7.23%.

**Q.** Which Potency does the source give for NC(=NCCCCCCN=C(N)N=C(N)Nc1ccc(Cl)cc1)N=C(N)Nc1ccc(Cl)cc1 here?
**A.** The Potency was 13.7 µM (active).

**Q.** Which Potency does the source give for CCN(CC)Cc1ccc2cc(COC(=O)Nc3ccc(C(=O)NO)cc3)ccc2c1 here?
**A.** Its Potency is 3.06 µM (active).

**Q.** Which Potency does the source give for COc1ccc(S(=O)(=O)Nc2cccnc2Nc2ccc(O)cc2)cc1 here?
**A.** The Potency was 0.432 µM (active).

**Q.** For NC1=N[C@H]2[C@H](CS[C@H]2CCCCC(=O)O)N1, which “activity change, negative = cytotoxic” value is on record?
**A.** Its value is 12.4% [at 20.1 µM].

**Q.** Which Potency does the source give for Cn1cnc(=N)c2[nH]cnc21 here?
**A.** Its Potency is 1.53 µM (active).

**Q.** Which Potency does the source give for O=C(NC1CC1)c1cccc(-c2ccc3c(NC(=O)C4CC4)n[nH]c3c2)c1 here?
**A.** Its Potency is 3.85 µM (active).

**Q.** For CN[C@@H]1C[C@H]2O[C@@](C)([C@H]1OC)n1c3ccccc3c3c4c(c5c6ccccc6n2c5c31)C(=O)N[C@H]4O, which Potency is on record?
**A.** Its Potency is 27.3 µM (active).

**Q.** For COc1cc2c(Nc3ccc(Cl)c(Cl)c3F)ncnc2cc1OCC1C[C@@H]2CN(C)C[C@H]2C1, which Potency is on record?
**A.** Its Potency is 24.3 µM (active).

**Q.** With Oc1ccc([C@@H]2Oc3ccc(O)cc3[C@@H]3CCC[C@@H]32)cc1 as the compound, how does the Potency read?
**A.** Its Potency is 24.3 µM (active).

**Q.** Which Potency does the source give for C=C1C(=CC=C2CCC[C@]3(C)[C@@H]([C@H](C)CCCC(C)(C)O)CC[C@@H]23)C[C@@H](O)C[C@@H]1O here?
**A.** The Potency was 6.85 µM (active).

**Q.** With COc1cccc2c1C(=O)c1c(O)c3c(c(O)c1C2=O)C[C@@](O)(C(C)=O)C[C@H]3O[C@H]1C[C@H](N)[C@H](O)[C@H](C)O1 as the compound, how does the Potency read?
**A.** The Potency was 0.0769 µM (active).

**Q.** Which Potency does the source give for O=C(Nc1cccc(Nc2ncc(Br)c(NCCc3cnc[nH]3)n2)c1)N1CCCC1 here?
**A.** The Potency was 19.3 µM (active).

**Q.** Which “activity change, negative = cytotoxic” value does the source give for CC(C)OC(=O)[C@H](C)N[P@](=O)(OC[C@H]1O[C@@H](n2ccc(=O)[nH]c2=O)[C@](C)(F)[C@H]1O)Oc1ccccc1 here?
**A.** The value was -0.698%.

**Q.** With CC(=O)NC(CS)C(=O)O (stereo not drawn) as the compound, how does the “activity change, negative = cytotoxic” value read?
**A.** The value was 7.11%.

**Q.** With O=C1NC(=O)C(=Cc2ccc3nccc(-c4ccncc4)c3c2)S1 as the compound, how does the Potency read?
**A.** Its Potency is 0.385 µM (active).
